Source: the antibiotic and cytotoxicity screens of Wong et al. (2023)
Out of some 39,000 compounds screened, about 1,500 (3.8%) were called active. For the sample, actives were picked, then their nearest neighbours and some compounds at random.

What follows are compounds tested on HSkMC (human skeletal muscle cells) (assay: cytotoxicity call (relative viability < 0.9)). Conditions: 10 µM.

Row | Compound | cytotoxicity call
1 | C[C@@H]1CN([C@@H](C)CO)C(=O)c2cc(NC(=O)Nc3ccccc3)ccc2O[C@H]1CN(C)Cc1ccc(-c2ccccc2)cc1 | inactive
2 | CO[C@@H]1CN(C)C(=O)c2cc(NC(=O)Nc3ccccc3)ccc2OC[C@@H](C)N(C(=O)CN(C)C)C[C@@H]1C | inactive
3 | C[C@@H]1CCCCO[C@@H](CN(C)Cc2ccncc2)[C@H](C)CN([C@H](C)CO)C(=O)c2cc(NC(=O)Nc3ccc(C(F)(F)F)cc3)ccc2O1 | inactive
4 | C[C@@H]1CN([C@@H](C)CO)C(=O)c2cc(C#Cc3ccccc3F)cnc2O[C@H]1CN(C)C(=O)c1ccc2c(c1)OCO2 | inactive
5 | COCCNC(=O)C[C@H]1CC[C@H]2[C@@H](COc3ccc(NC(=O)Nc4cccc(F)c4)cc3C(=O)N2C)O1 | inactive
6 | C[C@H]1CN([C@@H](C)CO)C(=O)c2cccc(NC(=O)Nc3ccc4c(c3)OCO4)c2O[C@@H]1CN(C)C(=O)Nc1cccc2ccccc12 | inactive
7 | C=CCNC(=O)[C@@H]1[C@H]2C(=O)O[C@H](c3ccccc3)[C@H](c3ccccc3)N2[C@H](c2ccccc2OCCO)[C@@]12C(=O)Nc1ccc(C#Cc3ccc(OC)cc3)cc12 | inactive
8 | COc1ccc2occ(C(C)=O)c2c1 | inactive
9 | C[C@@H]1CN([C@@H](C)CO)C(=O)Cc2cc(NC(=O)CCC(F)(F)F)ccc2O[C@H]1CN(C)S(=O)(=O)c1ccccc1 | inactive
10 | C[C@@H]1CN([C@H](C)CO)C(=O)c2cc(NC(=O)Nc3ccc(C(F)(F)F)cc3)ccc2O[C@H]1CN(C)Cc1ccc2c(c1)OCO2 | inactive
11 | C[C@H](CO)N1C[C@H](C)[C@@H](CN(C)C(=O)C2CCCCC2)Oc2cc(C#C[C@@H](C)O)ccc2S1(=O)=O | inactive
12 | C[C@@H]1CN([C@@H](C)CO)C(=O)c2cc(NC(=O)Nc3ccc(C(F)(F)F)cc3)ccc2O[C@@H](C)CCCCO[C@@H]1CN(C)Cc1ccccc1 | inactive
13 | C[C@H](CO)N1C[C@H](C)[C@@H](CN(C)CC2CC2)OCCCC[C@H](C)Oc2ccc(NC(=O)Nc3cccc4ccccc34)cc2C1=O | inactive
14 | O=C(Nc1ncc(SCCN2CCCC2)s1)[C@]1(c2ccc(S(=O)(=O)C3CC3)cc2)C[C@H]1C1CCCCC1 | active
15 | CC(=O)N1[C@@H](CO)[C@H](c2ccccc2)[C@@H]1CNC(=O)CN1CCOCC1 | inactive
16 | CC(C)NC(=O)Nc1ccc2c(c1)C(=O)N([C@@H](C)CO)C[C@H](C)[C@H](CN(C)Cc1ccc(C(=O)O)cc1)O2 | inactive
17 | N[C@@H](C(=O)N[C@@H]1C(=O)N2C(C(=O)O)=C(Cl)CS[C@H]12)c1ccccc1 | inactive
18 | COc1ccc(NC(=O)N(C)C[C@H]2OCCCC[C@H](C)Oc3ccc(NC(=O)Nc4ccc(C(F)(F)F)cc4)cc3C(=O)N([C@@H](C)CO)C[C@@H]2C)cc1 | inactive
19 | C[C@H]1CN([C@@H](C)CO)C(=O)Cc2cc(NC(=O)Nc3cccc(C(F)(F)F)c3)ccc2O[C@H]1CN(C)S(=O)(=O)c1ccc(Oc2ccccc2)cc1 | inactive
20 | CCc1nc2ccc(C(=O)NCc3ccc4c(c3)OCO4)cn2c1N(CC)Cc1cccc(Br)c1 | inactive

Row | Compound | cytotoxicity call
21 | CCCNc1ncnc(N)c1[N+](=O)[O-] | inactive
22 | C[C@H]1CN([C@@H](C)CO)S(=O)(=O)c2ccc(Br)cc2O[C@H]1CN(C)C(=O)CCN1CCCCC1 | inactive
23 | Cc1noc(C)c1S(=O)(=O)N(C)C[C@H]1OCCCC[C@H](C)Oc2ccc(NC(=O)Nc3ccccc3)cc2C(=O)N([C@H](C)CO)C[C@H]1C | inactive
24 | C[C@@H]1CN([C@H](C)CO)S(=O)(=O)c2ccc(C#Cc3ccccc3)cc2O[C@@H]1CN(C)S(C)(=O)=O | inactive
25 | C[C@H](CO)N1C[C@H](C)[C@@H](CN(C)S(=O)(=O)c2ccc(Cl)cc2)Oc2ccc(NC(=O)CCN3CCOCC3)cc2C1=O | inactive
26 | N#Cc1ccc(Oc2ccccn2)cc1 | inactive
27 | O=C(O)C1C(=CCO)OC2CC(=O)N21.[LiH] (centres undefined) | inactive
28 | C[C@H](CO)N1C[C@H](C)[C@@H](CN(C)C(=O)Nc2cccc3ccccc23)Oc2c(NC(=O)Nc3ccccc3)cccc2C1=O | inactive
29 | C[C@H]1CCN=C(N)S1 | inactive
30 | COC(=O)C=Cc1cc(OC)c(OC)c(OC)c1 | inactive
31 | COc1ccc(S(=O)(=O)N(C)C[C@H]2OCc3cn(nn3)CCCC(=O)N([C@@H](C)CO)C[C@H]2C)cc1 | inactive
32 | COc1ccc2c3c(ccc2c1)-c1[nH]c2ccccc2c1CC3 | inactive
33 | C[C@H]1CN([C@@H](C)CO)C(=O)Cc2cc(NC(=O)Nc3ccccc3)ccc2O[C@H]1CN(C)S(C)(=O)=O | inactive
34 | COc1ccc(S(=O)(=O)N(C)C[C@@H]2Oc3ccc(NS(=O)(=O)c4ccc(F)cc4)cc3C(=O)N([C@@H](C)CO)C[C@@H]2C)cc1 | inactive
35 | C[C@@H]1CCCCO[C@H](CN(C)C(=O)Nc2ccc(F)cc2)[C@@H](C)CN([C@H](C)CO)C(=O)c2cc(NC(=O)CCC(F)(F)F)ccc2O1 | inactive
36 | COc1ccc(NC(=O)N2C[C@H](O)COC[C@H]3O[C@H](CC(=O)NC4Cc5ccccc5C4)CC[C@@H]32)cc1 | inactive
37 | C[C@@H]1CN([C@@H](C)CO)C(=O)c2cccc(NC(=O)Nc3cccc4ccccc34)c2O[C@H]1CN(C)C(=O)Nc1ccc(C(F)(F)F)cc1 | active
38 | C[C@@H]1CN([C@H](C)CO)C(=O)c2cccc(NC(=O)Nc3cccc4ccccc34)c2O[C@@H]1CN(C)C(=O)Nc1ccc(C(F)(F)F)cc1 | active
39 | C=CCON1C(=O)[C@@H]2[C@@H](C1=O)[C@@H]1C=C[C@@H]2O1 | inactive
40 | C[C@H]1CN([C@@H](C)CO)C(=O)c2cc(NC(=O)Cc3cn(C)c4ccccc34)ccc2O[C@@H]1CN(C)Cc1ccc(Cl)c(Cl)c1 | active

Row | Compound | cytotoxicity call
41 | C[C@H](CO)N1C[C@H](C)[C@@H](CN(C)CC2CC2)Oc2c(NC(=O)Nc3cccc4ccccc34)cccc2C1=O | inactive
42 | C[C@@H]1CN([C@H](C)CO)C(=O)c2cc(NS(=O)(=O)c3ccc(F)cc3)ccc2O[C@@H]1CN(C)Cc1ccc(-c2ccccc2)cc1 | active
43 | COc1ccc(N(C(=O)CSc2ncccn2)[C@@H](C(=O)NCCc2ccccc2)c2cccs2)cc1Cl | inactive
44 | C[C@@H]1CCCCO[C@@H](CN(C)C(=O)C2CCCCC2)[C@H](C)CN([C@H](C)CO)C(=O)c2cc(NC(=O)Nc3ccc(C(F)(F)F)cc3)ccc2O1 | inactive
45 | O=C(CN1CCOCC1)N[C@H]1CC[C@H](CCNC(=O)Nc2cc(F)ccc2F)O[C@H]1CO | inactive
46 | CC(C)NC(=O)N(C)C[C@@H]1Oc2ccc(NS(=O)(=O)c3cccs3)cc2C(=O)N([C@@H](C)CO)C[C@H]1C | inactive
47 | C[C@H](CO)N1C[C@H](C)[C@H](CN(C)Cc2ccc(C(F)(F)F)cc2)OCCCC[C@H](C)Oc2ccc(NS(=O)(=O)c3ccc(Cl)cc3)cc2C1=O | active
48 | C[C@@H]1CN([C@@H](C)CO)C(=O)Cc2cc(NS(=O)(=O)c3ccc(F)cc3)ccc2O[C@H]1CN(C)Cc1ccc(Cl)c(Cl)c1 | inactive
49 | C[C@H]1CN([C@@H](C)CO)C(=O)Cc2cc(NC(=O)Nc3ccccc3)ccc2O[C@@H]1CN(C)Cc1ccc(Cl)c(Cl)c1 | active
50 | COC(=O)c1ccc(C(=O)OC)nc1 | active
51 | NC(=O)N1CCC(CC(=O)N2CCC([C@H]3c4ncc(Br)cc4CCc4cc(Cl)cc(Br)c43)CC2)CC1 | inactive
52 | C[C@H]1CN([C@@H](C)CO)C(=O)c2cc(NC(=O)Nc3ccc(C(F)(F)F)cc3)ccc2O[C@@H]1CN(C)S(=O)(=O)c1ccc(F)cc1 | inactive
53 | C[C@@H]1CN([C@@H](C)CO)C(=O)Cc2cc(NS(=O)(=O)c3ccccc3)ccc2O[C@H]1CN(C)Cc1ccc(Cl)c(Cl)c1 | active
54 | C[C@H]1CN([C@@H](C)CO)C(=O)Cc2cc(NS(C)(=O)=O)ccc2O[C@@H]1CN(C)C(=O)Nc1ccc2c(c1)OCO2 | inactive
55 | C[C@H]1CN([C@@H](C)CO)C(=O)Cc2cc(NS(=O)(=O)c3ccc(F)cc3)ccc2O[C@H]1CN(C)S(=O)(=O)c1cn(C)cn1 | inactive
56 | COc1ccc(C2=NS(=O)(=O)N(C)C(C(=O)N3CCC(C(N)=O)CC3)=C2)cc1 | inactive
57 | Cc1noc(C)c1NC(=O)Nc1ccc2c(c1)C(=O)N([C@@H](C)CO)C[C@H](C)[C@H](CN(C)Cc1ccc3c(c1)OCO3)OCCCC[C@H](C)O2 | inactive
58 | CO[C@@H]1CN(C)C(=O)c2ccc(NS(=O)(=O)CC(F)(F)F)cc2OC[C@H](C)N(Cc2cccnc2)C[C@H]1C | inactive
59 | Cc1noc(C)c1S(=O)(=O)N(C)C[C@@H]1Oc2ccc(NC(=O)CCC(F)(F)F)cc2CC(=O)N([C@H](C)CO)C[C@H]1C | inactive
